Hits are enriched below; roughly 8% of the tested compounds scored in any of these assays.
MARV entry inh = Marburg virus entry inhibition; 18,000 compounds, 6.5% hits; AID 720532; Marburg virus pseudotype entry/binding inhibition, cell-based; Potency, µM (series often up to 49.2 µM), for inactives: top-dose activity change, negative = inhibition, actives largely listed as inhibitors
Lassa entry = blocks Lassa virus binding or cell entry. Lassa virus pseudotyped entry inhibition, cell-based qHTS. Potency, µM (top dose mostly 49.2 µM), inactives show at the highest dose activity change, negative = inhibition, hits mostly inhibitors. 18,000 compounds, 4.1% hits. AID 720533
Starred values were filed as active, the others as inactive; ! = repeats disagree; [ ] = remark or other dose. The call rests on the fitted dose curve; tested in HEK293 cells. On the % scale 0 is the no-effect control and ±100 the full control effect; potency means the concentration at half of the fitted maximal effect.

For CC(C)C1C(=O)N(Cc2cn(CCC3OCCO3)nn2)CCS(=O)(=O)N1Cc1ccc(-c2cccc(N(C)C)c2)cc1 (configuration not stated) the results were MARV entry inh 6.5% and Lassa entry 8.3%.
CN(C)C1CCc2[nH]c3ccc(NC(=O)c4ccc(F)cc4)cc3c2C1 (configuration not stated) was read as MARV entry inh 11.2µM* and Lassa entry -20.3%.
`O=C(CCC1CCN(Cc2ccccc2)CC1)c1ccc2c(c1)NCCCC2` gave MARV entry inh 14.1µM* and Lassa entry inconclusive.
Screening COc1cc2nc(N3CCN(C(=O)C4COc5ccccc5O4)CC3)nc(N)c2cc1OC (configuration not stated) returned MARV entry inh inconclusive and Lassa entry -3.0%[17.8 µM].
`COC(=O)CC1C(C)(C)C(OC(C)=O)C2CC3C4CC(=O)OC(c5ccoc5)[C@]4(C)CCC3[C@@]1(C)C2=O` (some centres not stated) gave MARV entry inh 7.3% and Lassa entry -7.3%.
CC(=O)OC1C2C(OC(=O)Cc3ccccc3)C(C)CC2(OC(C)=O)C(=O)/C(C)=C/C2C(CC[C@@]13CO3)C2(C)C (some centres not stated) was read as MARV entry inh -15.7% and Lassa entry 1.3%.
Fc1ccc(-c2ncn(C3CCNCC3)c2-c2ccnc(Oc3ccc(Oc4ccccc4)cc3)n2)cc1 was read as MARV entry inh 8.88µM* and Lassa entry inconclusive.
CC(=O)O[C@H]1C2[C@@H](OC(=O)Cc3ccccc3)[C@@H](C)C[C@]2(OC(C)=O)C(=O)/C(C)=C/[C@@H]2[C@H](CC[C@@]13CO3)C2(C)C (some centres not stated) was read as MARV entry inh inconclusive and Lassa entry -28.0%.
`O=C(NC1CC1)c1cccc(NC(=O)C2CCC2)c1` gave MARV entry inh 18.8% and Lassa entry 10.5%.
For C[C@@H](CC(=O)O)[C@@H](N)C(=O)O the results were MARV entry inh 12.1% and Lassa entry 22.9%.
For COc1ccc(C(=O)NCC2Cc3cc(F)cc(-c4cncnc4)c3O2)cc1 (configuration not stated) the results were MARV entry inh 11.9% and Lassa entry 4.3%.
CC#C[C@]1(O)CC[C@H]2[C@@H]3CCC4=CC(=O)CCC4=C3[C@@H](c3ccc(N(C)C)cc3)C[C@@]21C was read as MARV entry inh inconclusive and Lassa entry 31.6µM*.
`COc1ccc(-c2nn3ncccc3c2-c2ccnc(Nc3cccc(C(F)(F)F)c3)n2)cc1` gave MARV entry inh 12.5µM* and Lassa entry inconclusive.
C[C@H]1O[C@@H](O[C@H]2[C@@H](O)C[C@H](O[C@H]3[C@@H](O)C[C@H](O[C@H]4CC[C@@]5(C)[C@H](CC[C@@H]6[C@@H]5C[C@@H](O)[C@]5(C)[C@@H](C7=CC(=O)OC7)CC[C@]65O)C4)O[C@@H]3C)O[C@@H]2C)C[C@H](O)[C@@H]1O was read as MARV entry inh inconclusive and Lassa entry 3.98µM*.
`CC(C)CNC(=O)c1cn(C2CCN(Cc3nc4ccccc4s3)CC2)nn1` gave MARV entry inh 2.82µM* and Lassa entry -4.8%.
O=C(NCCN1CCOCC1)c1cnn(-c2ncc3c(n2)-c2ccccc2CC3)c1C1CC1 was read as MARV entry inh inconclusive and Lassa entry -15.3%.
O=c1[nH]c2ccccc2n1C1CCN(CCCC(c2ccc(F)cc2)c2ccc(F)cc2)CC1 was read as MARV entry inh 14.1µM* and Lassa entry 25.1µM*!.
CC(C)n1nc(-c2cc3cc(O)ccc3[nH]2)c2c(N)ncnc21 was read as MARV entry inh 3.55µM* and Lassa entry 3.98µM*.
CCOC(=O)CN1C(=O)NC(c2ccccc2)C(C(C)=O)=C1C (configuration not stated) was read as MARV entry inh inconclusive and Lassa entry -18.5%[8.59 µM].
Cc1ccc2c(n1)Oc1ccc(C(C)C(=O)OCC(=O)N(C)C)cc1C2 (configuration not stated) was read as MARV entry inh 25.8% and Lassa entry 2.2%.
For CC(=O)C1CC[C@H]2C3CC[C@@H]4CC(O)CC[C@@]4(C)C3CC[C@]12C (some centres not stated) the results were MARV entry inh inconclusive and Lassa entry -10.6%.
Screening CN=C1C=CC(=C(c2ccc(N(C)C)cc2)c2ccc(N(C)C)cc2)C=C1 returned MARV entry inh 2.82µM* and Lassa entry 3.55µM*.
Screening c1ccc2c(c1)Sc1ccccc1N2C[C@@H]1CN2CCC1CC2 returned MARV entry inh 11.5% and Lassa entry 3.3%.
`CC(=O)Oc1c(-c2ccccc2)oc2c(CC=C(C)C)c3c(c(OC(C)=O)c2c1=O)C=CC(C)(C)O3` gave MARV entry inh 1.1% and Lassa entry 0.8%.
`COc1cc2c3cc1Oc1cc(ccc1O)CC1c4c(cc(OC)c(O)c4Oc4ccc(cc4)CC3N(C)CC2)CC[N+]1(C)C` (configuration not stated) gave MARV entry inh -4.4% and Lassa entry 2.5%.
Screening CC[C@H](C)[C@H](NC(=O)[C@H](CCC(=O)O)NC(=O)[C@H](C)NC(=O)[C@@H](NC(=O)[C@H](Cc1cnc[nH]1)NC(=O)[C@@H](NC(=O)[C@H](CCC(=O)O)NC(=O)[C@H](C)NC(=O)[C@@H](NC(=O)[C@H](CC(C)C)NC(=O)[C@H](Cc1cnc[nH]1)NC(=O)[C@H](Cc1cnc[nH]1)NC(=O)[C@H](CC(C)C)NC(=O)[C@H](Cc1c[nH]c2ccccc12)NC(=O)[C@H](Cc1ccccc1)NC(=O)[C@H](CCCNC(=N)N)NC(=O)[C@H](CCCNC(=N)N)NC(=O)[C@H](CCCNC(=N)N)NC(=O)[C@H](CC(C)C)NC(=O)[C@H](CC(=O)O)NC(=O)[C@H](CCC(N)=O)NC(=O)[C@@H](NC(=O)[C@H](CO)NC(=O)[C@H](CCCCN)NC(=O)CNC(=O)[C@H](CCCCN)NC(=O)[C@H](CC(=O)O)NC(=O)[C@H](Cc1cnc[nH]1)NC(=O)[C@H](CC(C)C)NC(=O)[C@H](CC(C)C)NC(=O)[C@H](CCC(N)=O)NC(=O)[C@@H](NC(=O)[C@H](CCC(=O)O)NC(=O)[C@H](CO)NC(=O)[C@@H](NC(=O)[C@H](C)N)C(C)C)[C@@H](C)CC)[C@@H](C)CC)[C@@H](C)CC)[C@@H](C)CC)[C@@H](C)O)C(=O)O returned MARV entry inh -10.0% and Lassa entry -0.5%.
For COc1ccc(-c2ccnc(-n3ncc(C(=O)NCc4ccon4)c3C3CC3)n2)cc1F the results were MARV entry inh inconclusive and Lassa entry -13.6%.
For N[C@H](CCC(=O)N[C@H](CSN=O)C(=O)NCC(=O)O)C(=O)O the results were MARV entry inh -0.8% and Lassa entry -0.3%.
For Cc1ccc([C@H]2C[C@@H](O)[C@H](n3cc(-c4ccc(F)cc4)nn3)CN2C(=O)C2CCCCC2)cc1 the results were MARV entry inh inconclusive and Lassa entry -21.5%.
`CC=C(C)C(=O)O[C@H]1C(C)=C2[C@@H]3OC(=O)[C@@](C)(O)[C@@]3(O)[C@@H](OC(=O)CCC)C[C@](C)(OC(C)=O)[C@@H]2[C@@H]1OC(=O)CCCCCCC` gave MARV entry inh 39.8µM* and Lassa entry 39.8µM*.
`CCCCC/C=C\C/C=C\C/C=C\C/C=C\CCCC(=O)OCCN` gave MARV entry inh 15.0% and Lassa entry 8.3%.
For CCOC(=O)C1=C[C@@H](OC(CC)CC)[C@H](NC(C)=O)[C@@H](N)C1 the results were MARV entry inh inconclusive and Lassa entry -16.9%.
O=C1CCCC2=C1[C@H]1O[C@](CCCCN3C(=O)c4ccccc4C3=O)(Cc3c1ccc1ccccc31)O2 was read as MARV entry inh -22.6%[8.59 µM] and Lassa entry -18.8%[8.59 µM].
For COC[C@H]([C@@H](O)[C@@H](O)C(=O)NCC[C@@H](C)c1nc(/C=C/C[C@H]2OC3(C[C@H](O)[C@H]2C)OC([C@@H](C[C@@H](O)[C@@H](C)[C@@H](O)[C@@H](C)/C=C(C)/C(C)=C/C=C/C(C)=C\C#N)OC)[C@@H](OP(=O)(O)O)C3(C)C)co1)N(C)C (some centres not stated) the results were MARV entry inh 0.112µM* and Lassa entry 70.8µM*.
CSc1ccc(C(=O)c2[nH]c(=O)[nH]c2C)cc1 was read as MARV entry inh 10.3% and Lassa entry -2.8%.
CN1CCN(CCc2ccc(Cl)c(Cl)c2)CC1 was read as MARV entry inh 17.8µM*! and Lassa entry inconclusive.
`CN1CCN(c2cc(-c3ccc(N(C)C)cc3)ncn2)CC1` gave MARV entry inh 0.8% and Lassa entry 14.2%.
Screening COC1=CC2C(=O)C([C@@H]3c4ccccc4C[C@]23C)C1(O)c1cccc(OC)c1 (some centres not stated) returned MARV entry inh 4.4%[8.59 µM] and Lassa entry -1.3%[8.59 µM].
For CN(CCc1ccc(Cl)c(Cl)c1)CCN1CCCCCC1 the results were MARV entry inh 10µM* and Lassa entry inconclusive.
Screening COc1cc2c(cc1OC)[C@H](C)N(CC1C(=O)O[C@@H]3C[C@@]4(C)CCC[C@H](C)[C@@]45OC5[C@H]13)CC2 (some centres not stated) returned MARV entry inh 12.6µM* and Lassa entry -31.6%.
C/C=C/c1ccc(OC)cc1 was read as MARV entry inh 15.8% and Lassa entry -3.2%.
Screening COc1cc2c3cc1Oc1c(OC)c(OC)cc4c1[C@@H](Cc1ccc(OC(=O)c5ccc([N+](=O)[O-])cc5)c(c1)Oc1ccc(cc1)C[C@@H]3N(C)CC2)N(C)CC4 returned MARV entry inh 0.631µM* and Lassa entry inconclusive.
For Cc1cc(C(=O)NCC2CCC3(CCN(Cc4ccccc4C)CC3)O2)n(C)n1 (configuration not stated) the results were MARV entry inh -11.1% and Lassa entry -7.9%.
